Test results from PubChem BioAssay (NCI).
The panel holds about 83,000 compounds, 20% with a hit somewhere; the sample as a whole holds those more often.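 Step 1: grow cells in 96-well plates. Step 2: add test compound at a single concentration. Step 3: incubate 48 h. Step 4: record percent growth.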 The source made the active and inactive calls. How the source made its calls: active means growth percent below 10; inactive means the rest.

Key:
Assay in all cases: NCI-60 one-dose screen, 48 h (100 = growth as untreated, 0 = no growth, -100 = all killed)
Settings in all cases: 10 µM unless noted
DU-145 prostate = tested on: DU-145 prostate
K-562 leukemia = tested on: K-562 leukemia
MALME-3M melanoma = tested on: MALME-3M melanoma
MDA-MB-231 breast = tested on: MDA-MB-231 breast
RXF 393 renal = tested on: RXF 393 renal
SF-268 CNS = tested on: SF-268 CNS
SF-295 CNS = tested on: SF-295 CNS
SF-539 CNS = tested on: SF-539 CNS
UACC-257 melanoma = tested on: UACC-257 melanoma
M14 melanoma = tested on: M14 melanoma
HCT-15 colon = tested on: HCT-15 colon
HT29 colon = tested on: HT29 colon
SNB-75 CNS = tested on: SNB-75 CNS
SNB-19 CNS = tested on: SNB-19 CNS
PC-3 prostate = tested on: PC-3 prostate
SK-MEL-5 melanoma = tested on: SK-MEL-5 melanoma
UACC-62 melanoma = tested on: UACC-62 melanoma
SK-MEL-28 melanoma = tested on: SK-MEL-28 melanoma
U251 CNS = tested on: U251 CNS
LOX IMVI melanoma = tested on: LOX IMVI melanoma

Measured: growth

Cc1ccc2c(c1)c1nc3cc(C)c(C)cc3nc1n2CCN(C)C
inactive: DU-145 prostate 20.5% | MDA-MB-231 breast 19.3% | RXF 393 renal 16.2% | SF-268 CNS 30.3% | SF-539 CNS 11.4% | UACC-257 melanoma 13.1% | M14 melanoma 13.3% | HT29 colon 19% | SNB-75 CNS 23.9% | SNB-19 CNS 17.1% | PC-3 prostate 25% | SK-MEL-5 melanoma 15.4% | UACC-62 melanoma 12.3% | SK-MEL-28 melanoma 17.2%
active: K-562 leukemia 8.09% | MALME-3M melanoma -8.13% | SF-295 CNS 5.24% | HCT-15 colon 3.18%

COc1cc2c(cc1-c1c(C)noc1C)ncc1nc(C3CCC(F)(F)CC3)n([C@@H](C)COC(F)F)c12
inactive: DU-145 prostate 66.9% | K-562 leukemia 25% | MALME-3M melanoma 76.1% | MDA-MB-231 breast 41.6% | RXF 393 renal 54.7% | SF-268 CNS 67.8% | SF-295 CNS 47.7% | SF-539 CNS 30.8% | UACC-257 melanoma 35.9% | M14 melanoma 41.4% | HCT-15 colon 13.4% | HT29 colon 18.7% | SNB-75 CNS 23.4% | SNB-19 CNS 53.4% | U251 CNS 50.5% | PC-3 prostate 36.7% | UACC-62 melanoma 20.2% | LOX IMVI melanoma 11% | SK-MEL-28 melanoma 47.3%

CCOC(=O)C1OC1(c1ccccc1)c1ccccc1 (stereo not drawn)
inactive: DU-145 prostate 108% | K-562 leukemia 109% | MALME-3M melanoma 110% | MDA-MB-231 breast 98.9% | RXF 393 renal 113% | SF-268 CNS 94.2% | SF-295 CNS 113% | SF-539 CNS 106% | UACC-257 melanoma 95.7% | M14 melanoma 107% | HCT-15 colon 109% | HT29 colon 107% | SNB-75 CNS 108% | SNB-19 CNS 107% | U251 CNS 100% | PC-3 prostate 98.7% | UACC-62 melanoma 98% | LOX IMVI melanoma 113% | SK-MEL-28 melanoma 119%

Fc1ccc(NCc2nnc(-c3ccc(Cl)cc3)o2)cc1
inactive: DU-145 prostate 95.5% | K-562 leukemia 53.8% | MALME-3M melanoma 93.8% | MDA-MB-231 breast 55.6% | RXF 393 renal 84.8% | SF-268 CNS 77.9% | SF-295 CNS 77.9% | SF-539 CNS 90.6% | UACC-257 melanoma 68.4% | M14 melanoma 77.9% | HCT-15 colon 81.7% | HT29 colon 70% | SNB-75 CNS 73.6% | SNB-19 CNS 83.2% | U251 CNS 77.8% | PC-3 prostate 54.3% | LOX IMVI melanoma 80.1% | SK-MEL-28 melanoma 93.9%

Cc1ccc(NC2CC(=O)N(c3c(C)cc(C)cc3C)C2=O)c(C)c1 (stereo not drawn)
inactive: DU-145 prostate 105% | K-562 leukemia 98.2% | MALME-3M melanoma 97.7% | MDA-MB-231 breast 103% | RXF 393 renal 124% | SF-268 CNS 101% | SF-295 CNS 111% | SF-539 CNS 102% | UACC-257 melanoma 99.6% | M14 melanoma 107% | HCT-15 colon 105% | HT29 colon 106% | SNB-75 CNS 105% | SNB-19 CNS 92.6% | U251 CNS 95.8% | PC-3 prostate 95.3% | UACC-62 melanoma 94.3% | SK-MEL-28 melanoma 109%

CC(=O)Nc1cc(F)cc(C(F)(F)F)c1Cl
inactive: DU-145 prostate 108% | K-562 leukemia 112% | MALME-3M melanoma 100% | MDA-MB-231 breast 110% | RXF 393 renal 89.4% | SF-268 CNS 98.2% | SF-295 CNS 102% | SF-539 CNS 97.6% | UACC-257 melanoma 103% | M14 melanoma 99.2% | HCT-15 colon 102% | HT29 colon 101% | SNB-75 CNS 83.2% | SNB-19 CNS 106% | U251 CNS 105% | PC-3 prostate 95.7% | UACC-62 melanoma 102% | LOX IMVI melanoma 92.1% | SK-MEL-28 melanoma 101%

N#CC1c2ccccc2-c2ccccc2N1C(=O)c1ccccc1 (stereo not drawn)
active: SF-295 CNS 4.01% | SF-539 CNS 0.949% | M14 melanoma 2.12%
inactive: DU-145 prostate 11.9% | K-562 leukemia 41.5% | MALME-3M melanoma 84% | MDA-MB-231 breast 16.6% | RXF 393 renal 31.7% | SF-268 CNS 34.4% | UACC-257 melanoma 75.9% | HCT-15 colon 12.4% | HT29 colon 12.3% | SNB-75 CNS 39.8% | SNB-19 CNS 53.6% | U251 CNS 18.4% | PC-3 prostate 26.6% | UACC-62 melanoma 22.3% | LOX IMVI melanoma 29.9% | SK-MEL-28 melanoma 58.3%

O=C1NC(c2ccc(Cl)c(Cl)c2)=C/C1=C\c1ccccc1
inactive: DU-145 prostate 95.9% | K-562 leukemia 72.6% | MALME-3M melanoma 63.3% | MDA-MB-231 breast 69.9% | RXF 393 renal 65.2% | SF-268 CNS 92.3% | SF-295 CNS 52.2% | SF-539 CNS 84.7% | UACC-257 melanoma 98.2% | M14 melanoma 90.9% | HCT-15 colon 69% | HT29 colon 87.7% | SNB-75 CNS 63.1% | SNB-19 CNS 80% | U251 CNS 46.1% | PC-3 prostate 79.2% | UACC-62 melanoma 86.7% | SK-MEL-28 melanoma 104%
